Test results as given in PubChem BioAssay (NCI).
About 79,000 compounds went through this panel and 15% of them were active in at least one assay; those are over-represented in the sample as a whole. Unmarked numbers belong to inactive results. Active and inactive are the calls of the source. No stated cut-off is given here; in the data, active means growth inhibition above about 70%; inactive means the rest.

Assay: NCI Yeast Anticancer Drug Screen. Data for the rad14 strain (AID 159);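 further: 0% = growth of vehicle-treated control cultures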
Details: S. cerevisiae rad14 strain growth inhibition, active compounds read high
Method: Growth inhibition of yeast strains with defined genetic alterations is measured as a screen for potential anti-cancer activity. Selected strains with alterations in DNA damage repair or cell cycle control were exposed to compounds and growth inhibition was measured relative to vehicle treated controls. The strain used in this assay is rad14

SMILES	growth inhibition (at 1.2 µM)	growth inhibition (at 3.7 µM)	growth inhibition (at 11.0 µM)	growth inhibition (at 33.0 µM)	growth inhibition (at 100.0 µM)
CCC(=O)C1=C(O)c2cc(OC)ccc2CC1C(=O)OC (stereo not given)	2%	6%	11%	19%	35%
N#[N+]c1c([O-])c2ccccc2c2ccccc12	3%	17%	25%	80% (active)	97% (active)
CCN(CC)C(=S)SC(=S)N(CC)CC	-31%	-4%	34%	99% (active)	98% (active)
Cc1cccc(C)c1NC(=O)C(C#N)C1=C(Cl)C(=O)c2ccccc2C1=O (stereo not given)	-2%	88% (active)	98% (active)	98% (active)	97% (active)
O=C1Oc2ccccc2C(=O)/C1=C/N1C(=O)N/C(=C\c2ccccc2Br)C1=O	1%	2%	13%	59%	97% (active)
CC(C)C(c1ccccc1)c1ccccc1	-1%	-5%	2%	7%	70% (active)
CCOC(=S)SSSC(=S)OCC	0%	5%	40%	96% (active)	99% (active)
O=C1C(/C=C/c2ccc(Cl)cc2)=NNC2N1N=C1NC(=O)C3(NN12)c1ccccc1-c1ccccc13 (stereo not given)	-1%	-2%	-1%	0%	5%
